# Laboratory results as given in PMC4336329 (PLoS ONE, 2015).
# The campaign covered roughly 310,000 compounds. About 14,000 (4.5%) showed an effect of 50% or more. Effects have a minus sign here. The full list was thinned out, with strong results kept by preference.
# Target: human ether-à-go-go-related gene (hERG) potassium channel (human, UniProt Q12809)
# Assay: primary screen, population patch clamp on CHO cells stably expressing hERG; higher = less effect of the substance
# 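Also: peak tail current of the secondary pulse compared with the same well before compound.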
# Chain of human ether-à-go-go-related gene (hERG) potassium channel (Q12809 whole entry, looked up): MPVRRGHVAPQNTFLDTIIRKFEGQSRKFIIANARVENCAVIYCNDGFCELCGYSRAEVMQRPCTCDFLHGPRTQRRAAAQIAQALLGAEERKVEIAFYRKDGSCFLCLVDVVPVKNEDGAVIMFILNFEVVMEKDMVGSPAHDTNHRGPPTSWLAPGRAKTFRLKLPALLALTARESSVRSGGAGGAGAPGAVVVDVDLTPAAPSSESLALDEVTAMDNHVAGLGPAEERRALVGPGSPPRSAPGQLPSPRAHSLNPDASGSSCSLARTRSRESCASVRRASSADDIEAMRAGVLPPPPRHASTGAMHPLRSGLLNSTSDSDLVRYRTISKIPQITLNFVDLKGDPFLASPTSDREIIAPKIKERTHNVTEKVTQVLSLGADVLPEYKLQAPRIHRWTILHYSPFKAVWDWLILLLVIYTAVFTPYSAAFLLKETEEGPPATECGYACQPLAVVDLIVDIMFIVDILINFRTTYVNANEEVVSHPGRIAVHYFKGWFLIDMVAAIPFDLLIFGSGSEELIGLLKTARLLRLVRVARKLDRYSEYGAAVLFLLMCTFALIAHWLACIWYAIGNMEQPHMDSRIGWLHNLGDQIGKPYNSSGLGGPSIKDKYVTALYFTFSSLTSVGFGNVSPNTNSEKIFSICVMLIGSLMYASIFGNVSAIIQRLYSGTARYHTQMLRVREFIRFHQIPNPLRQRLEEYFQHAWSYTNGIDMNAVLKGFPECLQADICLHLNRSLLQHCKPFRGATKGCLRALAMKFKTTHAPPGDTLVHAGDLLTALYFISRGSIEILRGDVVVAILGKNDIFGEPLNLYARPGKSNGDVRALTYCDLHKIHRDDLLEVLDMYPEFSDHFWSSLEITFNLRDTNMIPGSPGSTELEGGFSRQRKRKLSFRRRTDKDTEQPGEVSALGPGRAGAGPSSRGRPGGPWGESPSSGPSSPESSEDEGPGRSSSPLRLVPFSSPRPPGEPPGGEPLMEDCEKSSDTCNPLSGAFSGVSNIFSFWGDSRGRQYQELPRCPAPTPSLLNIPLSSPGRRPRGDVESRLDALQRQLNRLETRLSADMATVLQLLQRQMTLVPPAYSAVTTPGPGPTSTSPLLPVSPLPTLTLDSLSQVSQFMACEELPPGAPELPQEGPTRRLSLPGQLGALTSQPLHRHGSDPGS
row,SMILES,"hERG current change (%, negative = inhibition) at 10uM [%]"
1,CC(C)c1ccc(C(=O)CC2(O)C(=O)N(CN3CCOCC3)c3ccccc32)cc1 (stereo not drawn),10.4
2,CCOc1ccc2[nH]c(=O)c(CN(CCN3CCCC3)C(=S)Nc3ccccc3OCC)cc2c1,-70.2
3,COc1cccc(OC)c1C(=O)Nc1ccc(CN2CCCCC2)cc1,10.6
4,O=C(c1ccc(Cl)cc1)N1CCN(C(=O)C2CCCCC2)CC1,-2.89
5,N#CC(C#N)=NNc1ccc(S(=O)(=O)N2CCCC2)cc1,-17.8
6,O=C1C=C(O)C(n2cncn2)C(c2ccc3c(c2)OCO3)C1 (stereo not drawn),17.1
7,Cc1ccc(C(C)C)c(OCCN(C)C)c1.O=C(O)C(=O)O,-5.47
8,CC(C)CN1CCN(Cc2nc3ccccc3s2)CC1CCO (stereo not drawn),-56.8
9,CN(C)c1cc(NC(=O)CNC(C)(C)CC(C)(C)C)c2ccccc2n1.O=C(O)C(=O)O,-69.9
10,O=C(C1CC(=O)N(c2ccc(Cl)cc2)C1)N1CCOCC1 (stereo not drawn),-0.293
11,CCOC(=O)CSc1ncc(-c2cccc(Cl)c2)cn1,-17.4
12,CSc1ccc(CN(C)C(C)C(=O)Nc2ccc(F)c(F)c2F)cc1 (stereo not drawn),15.3
13,COCCCN1CCN(C2Cc3ccccc3Sc3ccc(Cl)cc32)CC1.O=C(O)/C=C\C(=O)O (stereo not drawn),-73.5
14,COCCCN1C(=O)C(O)=C(C(=O)c2ccco2)C1c1ccccc1 (stereo not drawn),21.3
15,COc1ccc(NC(=O)CC(C)CC(=O)NCc2ccc(F)cc2)c(OC)c1 (stereo not drawn),-4.08
16,CC(=O)c1ccc(N2CCN(C(=O)CCS(=O)(=O)c3ccc4c(c3)CCN4C(C)=O)CC2)cc1,3.77
17,O=C(NC1CCCCC1)C1CCC(CNS(=O)(=O)c2ccccc2)CC1 (stereo not drawn),10.3
18,Cc1cc(C)c2cc(C#N)c(NCCOC(=O)c3ccccc3C)nc2c1,-54.8
19,COc1cccc(-n2nc(C(=O)N3CC(C)CC(C)C3)c3ccccc3c2=O)c1 (stereo not drawn),3.43

row,SMILES,"hERG current change (%, negative = inhibition) at 10uM [%]"
1,COc1ccc2c(c1)CC/C(=C/c1cc(OC)c(OC)c(OC)c1)C2=O,-1.54
2,CC(C)CCNC(=O)C12CN(Cc3ccccc3)CC1C(c1cccc([N+](=O)[O-])c1)=NO2 (stereo not drawn),-32.9
3,COc1ccc(C(=O)NCCSc2ccc(C)cc2)cc1,-11
4,Cn1nnnc1NCc1ccccc1F,4.52
5,Cc1cc(C)cc(NC(=O)C(NCCN2CCOCC2)c2ccccc2)c1.O=C(O)C(=O)O (stereo not drawn),-7.91
6,CN(Cc1nccn1C)C(=O)CC1C(=O)NCCN1Cc1ccc(F)cc1Cl (stereo not drawn),-68.9
7,CCOC(=O)C1CCN(Cc2cnc(Oc3ccc(N)cc3)s2)CC1,-10.6
8,CCC(C)C1(CC)C(=O)NC(=O)N=C1N (stereo not drawn),36.1
9,CCCCN(C)C(=O)C1CCN(CCCc2ccccc2)CC1.O=C(O)C(=O)O,-73.4
10,Cc1c(Cl)c(C(=O)Nc2nc3ccccc3n2CCN2CCCCC2)nn1C,-68.1
11,COC(=O)c1ccc(C(=S)N2CCCCC2)cc1,8.89
12,CCOC(=O)c1nn(-c2ccc(C)cc2)c(=O)cc1OCC(=O)Nc1cccc(OC)c1,1.6
13,CCOc1cccc(OCCOCCNC(C)(C)C)c1.O=C(O)C(=O)O,3.71
14,CC(C)CCn1c(=O)c2c(nc3n2CCCN3Cc2ccccc2)n(C)c1=O,-37.7
15,Fc1ccccc1N1CCN(C2CCCN(Cc3cccc(C(F)(F)F)c3)C2)CC1 (stereo not drawn),-52.1
16,COc1ccc(C(=O)NCCc2c[nH]c3ccccc23)cc1S(=O)(=O)N1CCCCC1C (stereo not drawn),-12
17,Cc1ccc(CNC(=O)CSc2nc3c(sc4ccccc43)c(=O)n2CCCN2CCCC2)cc1,-82.8
18,CCOC(=O)N1CCc2c(sc3ncn(C)c(=O)c23)C1,5.05
19,CC(=O)Nc1ccc(C)cc1,12.2

row,SMILES,"hERG current change (%, negative = inhibition) at 10uM [%]"
1,COc1ccc2cc(C3CC(c4ccco4)=NN3S(=O)(=O)c3ccccc3)c(Cl)nc2c1 (stereo not drawn),4.38
2,CCCN1Cc2cccc(C(=O)N3CCN(c4ccccc4)CC3)c2C1=O,6.02
3,COc1ccc2c(c1)C(c1ccccc1)=NNC(c1ccco1)=N2,-15.7
4,O=C(NCCc1c[nH]c2ccccc12)c1ccccc1,4.79
5,CCN(CC(=O)NCc1ccc(F)cc1)C(=O)c1ccc2c(c1)OCO2,-5.66
6,COc1ccc(/C=C/CN2CCCC(CCC(=O)NCc3ccc(F)c(F)c3)C2)cc1 (stereo not drawn),-72.8
7,Cc1c(N(C)C(=O)C23CC4CC(CC(C4)C2)C3)c(=O)n(-c2ccccc2)n1C,-1.09
8,COc1ccc(CN(CC2CCC(C(=O)O)CC2)C(=S)Nc2cccc(C)c2)cc1 (stereo not drawn),-2.44
9,C#CCOCCOCCOCCNc1nc(N2CCN(C(=O)[C@H]([C@@H](C)CC)n3cc([C@@H](N)Cc4ccc(O)cc4)nn3)CC2)nc(N2CCN(C(=O)[C@H](Cc3cc4ccccc4[nH]3)n3cc([C@@H](N)C(C)CC)nn3)CC2)n1.Cl (stereo partly drawn),3.33
10,CC(NC(=O)c1cc2c(=O)n3ccccc3nc2n(CC2CCCO2)c1=N)c1ccccc1 (stereo not drawn),-75.2
11,COC(CNC(=O)c1ccc2c(c1)nc(C)n2-c1cccc(C)c1)OC,0.933
12,O=C(CCN1C(=O)/C(=C\c2cccc(Br)c2)SC1=S)NCCCN1CCOCC1,-63.4
13,O=C(CN1CCOCC1)Nc1cccc(C(=O)Nc2cccc(C(F)(F)F)c2)c1,-40.1
14,COC(=O)c1ccccc1C(=O)N(Cc1cccnc1)CC1CCCN(C2CCCCC2)C1 (stereo not drawn),-40
15,Cc1ccc(NC(=O)CSc2nnc(C3CC3)n2CC2CCCO2)cc1C (stereo not drawn),-24
16,CCN(CC)CCN(Cc1cc2cc3c(cc2[nH]c1=O)OCO3)C(=S)NCC(C)C,-55.1
17,COc1ccccc1C(=O)NC1CC2CCC(C1)N2Cc1ccccc1 (stereo not drawn),-20.4
18,O=C(c1ccc(-c2ccccc2)cc1)C1CCCN(C(=O)c2ccncc2)C1 (stereo not drawn),-13.4
19,Cn1nnnc1SCC(=O)NCc1ccc2c(c1)OCO2,31.4
